This is part of a sample that, as a whole, favours compounds with a hit. Of some 79,000 tested, about 15% had one in any assay. A number with no mark means an inactive call. Active and inactive are the calls of the source. Cut-off read from the data, not from the text of the source: active = growth inhibition above about 70%; inactive = the rest.
Key:
[1] = NCI Yeast Anticancer Drug Screen. Data for the rad52 strain (AID 147);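 note: 0% = growth of vehicle-treated control cultures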; conditions: S. cerevisiae rad52 mutant growth inhibition, active compounds read high
Method in brief: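 Here a repair-compromised yeast strain receives each compound; its growth is then quantified and normalised to vehicle-only controls.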

[2] = NCI Yeast Anticancer Drug Screen. Data for the wt1 strain (AID 149);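 note: 0% = growth of vehicle-treated wt1 cultures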; conditions: S. cerevisiae wt1 strain (SPY 50644) growth inhibition, active compounds read high
Method in brief: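 Readout: yeast growth inhibition, normalised to vehicle controls, in the wt1 strain exposed to test compounds.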

[3] = NCI Yeast Anticancer Drug Screen. Data for the rad50EPP+ strain (AID 151);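 note: 0% = growth of vehicle-treated control cultures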; conditions: S. cerevisiae rad50 mutant strain, active compounds read high
Method in brief: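 Read-out is yeast growth inhibition relative to vehicle; cells used were the rad50EPP+ strain.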

[4] = NCI Yeast Anticancer Drug Screen. Data for the mgt1 strain (AID 153); conditions: S. cerevisiae mgt1 mutant growth inhibition, active compounds read high
Method in brief: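 Measured: inhibition of mgt1 yeast growth by compound, normalized to vehicle-treated cultures.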

[5] = NCI Yeast Anticancer Drug Screen. Data for the rad50 strain (AID 155);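 note: 0% = growth of vehicle-only cultures of the same strain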; conditions: S. cerevisiae rad50 strain growth inhibition, active compounds read high
Method in brief: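 Compounds were tested on a yeast strain with an engineered DNA damage repair alteration; the reported value is growth inhibition normalised to vehicle treatment.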

[6] = NCI Yeast Anticancer Drug Screen. Data for the mec2-1 strain (AID 157); conditions: S. cerevisiae mec2-1 strain, active compounds read high
Method in brief: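 Using mec2-1 yeast: add compound, measure growth, express inhibition versus vehicle-treated cultures.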

[7] = NCI Yeast Anticancer Drug Screen. Data for the rad14 strain (AID 159);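 note: 0% = growth of vehicle-treated control cultures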; conditions: S. cerevisiae rad14 strain growth inhibition, active compounds read high
Method in brief: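 Compound-treated yeast with a defined DNA-repair lesion; growth inhibition normalised to vehicle-treated cultures.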

[8] = NCI Yeast Anticancer Drug Screen. Data for the sgs1 mgt1 strain (AID 161);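 note: 0% = growth of cultures given vehicle only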; conditions: S. cerevisiae sgs1 mgt1 strain, active compounds read high
Method in brief: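 Growth of a repair-deficient yeast mutant was monitored after compound treatment and expressed as inhibition relative to vehicle-treated cultures.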

[9] = NCI Yeast Anticancer Drug Screen. Data for the CLN2oe strain (AID 163);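 note: 0% = growth of vehicle-only control cultures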; conditions: S. cerevisiae CLN2oe strain, active compounds read high
Method in brief: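 Whole-cell yeast growth assay. A strain engineered for altered cell-cycle control received compound, and inhibition relative to vehicle-treated cultures was recorded.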

[10] = NCI Yeast Anticancer Drug Screen. Data for the cln2 rad14 strain (AID 165);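 note: 0% = growth equal to vehicle treated cultures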; conditions: S. cerevisiae cln2 rad14 strain, active compounds read high
Method in brief: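 Yeast strain cln2 rad14, bearing defects in cell cycle control and DNA repair, serves as the test system; values reflect growth inhibition compared with vehicle.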

[11] = NCI Yeast Anticancer Drug Screen. Data for the bub3 strain (AID 167); conditions: S. cerevisiae bub3 mutant strain, active compounds read high
Method in brief: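 Growth of a checkpoint-deficient yeast mutant is measured after compound exposure. Values represent inhibition relative to vehicle.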

[12] = NCI Yeast Anticancer Drug Screen. Data for the wt2 strain (AID 169);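 note: 0% = growth of vehicle-treated yeast cultures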; conditions: S. cerevisiae wt2 strain growth inhibition, active compounds read high
Method in brief: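 Treated yeast vs. vehicle-treated yeast: growth inhibition determined.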

[13] = NCI Yeast Anticancer Drug Screen. Data for the mlh1 strain (AID 171);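 note: 0% = growth of vehicle-treated control cultures of the same strain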; conditions: S. cerevisiae mlh1 strain growth inhibition, active compounds read high
Method in brief: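 A yeast strain with a defined genetic lesion serves as the test organism. Cultures receive compound or vehicle, and growth is measured.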

[14] = NCI Yeast Anticancer Drug Screen. Data for the sgs1 strain (AID 173);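 note: 0% = growth of vehicle-only control cultures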; conditions: S. cerevisiae sgs1 mutant, active compounds read high
Method in brief: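 A genetically defined yeast mutant is incubated with the test compound, and its growth is compared to that of the same strain given vehicle.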

[15] = NCI Yeast Anticancer Drug Screen. Data for the mlh1 rad18 strain (AID 175); conditions: S. cerevisiae mlh1 rad18 strain growth inhibition, active compounds read high
Method in brief: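 Steps: expose repair-defective yeast to compound; measure growth; express inhibition against vehicle-treated controls.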

[16] = NCI Yeast Anticancer Drug Screen. Data for the rad18 strain (AID 177); conditions: S. cerevisiae rad18 mutant growth inhibition, active compounds read high
Method in brief: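 Measured value is growth inhibition of a yeast strain bearing a DNA repair alteration, referenced to vehicle-treated cells.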

[17] = at 5.0 µM (retest, dose inferred, filed as 0.5)
[18] = at 50.0 µM (retest, dose inferred, filed as 5.0)

Nc1ccc2c(c1)C(=O)c1ccc(F)cc1-2
growth inhibition ([1]; at 1.2 µM): 13%
growth inhibition ([1]; at 3.7 µM): 24%
growth inhibition ([1]; at 11.0 µM): 43%
growth inhibition ([1]; at 33.0 µM): 47%
growth inhibition ([1]; at 100.0 µM): 53%
growth inhibition ([2]; at 1.2 µM): 1%
growth inhibition ([2]; at 3.7 µM): 2%
growth inhibition ([2]; at 11.0 µM): 9%
growth inhibition ([2]; at 33.0 µM): 14%
growth inhibition ([2]; at 100.0 µM): 16%
growth inhibition ([3]; at 1.2 µM): 13%
growth inhibition ([3]; at 3.7 µM): 28%
growth inhibition ([3]; at 11.0 µM): 46%
growth inhibition ([3]; at 33.0 µM): 59%
growth inhibition ([3]; at 100.0 µM): 60%
growth inhibition ([4]; at 1.2 µM): 2%
growth inhibition ([4]; at 3.7 µM): 9%
growth inhibition ([4]; at 11.0 µM): 15%
growth inhibition ([4]; at 33.0 µM): 24%
growth inhibition ([4]; at 100.0 µM): 19%
growth inhibition ([5]; at 1.2 µM): 16%
growth inhibition ([5]; at 3.7 µM): 36%
growth inhibition [5, 17]: 5%
growth inhibition ([5]; at 11.0 µM): 55%
growth inhibition ([5]; at 33.0 µM): 61%
growth inhibition [5, 18]: 71% (active)
growth inhibition ([5]; at 50.0 µM): 81.4% (active)
growth inhibition ([5]; at 100.0 µM): 51%
growth inhibition ([6]; at 1.2 µM): 4%
growth inhibition ([6]; at 3.7 µM): 10%
growth inhibition [6, 17]: -2%
growth inhibition ([6]; at 11.0 µM): 11%
growth inhibition ([6]; at 33.0 µM): 13%
growth inhibition [6, 18]: 30%
growth inhibition ([6]; at 50.0 µM): 19.6%
growth inhibition ([6]; at 100.0 µM): 22%
growth inhibition ([7]; at 1.2 µM): 6%
growth inhibition ([7]; at 3.7 µM): 13%
growth inhibition ([7]; at 11.0 µM): 15%
growth inhibition ([7]; at 33.0 µM): 18%
growth inhibition ([7]; at 100.0 µM): 22%
growth inhibition [8, 17]: -6%
growth inhibition [8, 18]: 32%
growth inhibition ([8]; at 50.0 µM): 9.55%
growth inhibition ([9]; at 1.2 µM): 5%
growth inhibition ([9]; at 3.7 µM): 7%
growth inhibition ([9]; at 11.0 µM): 11%
growth inhibition ([9]; at 33.0 µM): 20%
growth inhibition ([9]; at 100.0 µM): 16%
growth inhibition [10, 17]: 5%
growth inhibition [10, 18]: 8%
growth inhibition ([10]; at 50.0 µM): 5.25%
growth inhibition ([11]; at 1.2 µM): 2%
growth inhibition ([11]; at 3.7 µM): 6%
growth inhibition [11, 17]: -13%
growth inhibition ([11]; at 11.0 µM): 12%
growth inhibition ([11]; at 33.0 µM): 12%
growth inhibition [11, 18]: 35%
growth inhibition ([11]; at 50.0 µM): 20%
growth inhibition ([11]; at 100.0 µM): 20%
growth inhibition ([12]; at 1.2 µM): 1%
growth inhibition ([12]; at 3.7 µM): 3%
growth inhibition ([12]; at 11.0 µM): 7%
growth inhibition ([12]; at 33.0 µM): 11%
growth inhibition ([12]; at 100.0 µM): 12%
growth inhibition ([13]; at 1.2 µM): 3%
growth inhibition ([13]; at 3.7 µM): 13%
growth inhibition ([13]; at 11.0 µM): 14%
growth inhibition ([13]; at 33.0 µM): 13%
growth inhibition ([13]; at 100.0 µM): 22%
growth inhibition ([14]; at 1.2 µM): -4%
growth inhibition ([14]; at 3.7 µM): -4%
growth inhibition ([14]; at 11.0 µM): 0%
growth inhibition ([14]; at 33.0 µM): 2%
growth inhibition ([14]; at 100.0 µM): 4%
growth inhibition [15, 17]: 15%
growth inhibition [15, 18]: 78% (active)
growth inhibition ([15]; at 50.0 µM): 33.2%
growth inhibition ([16]; at 1.2 µM): 0%
growth inhibition ([16]; at 3.7 µM): 6%
growth inhibition ([16]; at 11.0 µM): 26%
growth inhibition ([16]; at 33.0 µM): 35%
growth inhibition ([16]; at 100.0 µM): 14%

Reference: PubChem BioAssay (NCI)
